# Sampled rows, rich in hits. Any-hit rate of the full collection: about 3.5%.
# FBW7 act = human FBW7 E3 ligase activation, primary screen | Q969H0 | AlphaScreen FBW7–phospho-cyclin E peptide binding, activator screen | 0.13% of 650,000 active | normalized activity (activation), % at 26.1 µM; in the data active means normalized activity above about 1.9%;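 further: purified mutant Fbw7 with reduced substrate affinity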
# GPR151 ag = human GPR151 activation; AID 1508602; activation, % at 11.2 µM; PathHunter beta-arrestin GPR151 cells, luminescence; 1% of 650,000 active; in the data active means activation above about 4.9%;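 further: 0% = median of compound wells and 100% = cells with positive control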
# TEAD-YAP block = TEAD-YAP interaction inhibition; HEK-TIYL cells, TEAD-Gal4/YAP UAS-luciferase luminescence; inhibition, % at 9.12 µM; 1.4% of 640,000 active; in the data active means inhibition above about 32%;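 further: 0% = median of test compound wells and 100% = reference inhibitor wells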
# MITF inh = blocks human microphthalmia-associated transcription factor; 0.91% of 650,000 active; AlphaScreen MITF homodimerization, bead proximity signal; AID 1259374; inhibition, % at 2.6 µM; in the data active means inhibition above about 50%;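 further: 0% = vehicle wells with protein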
# Target sequence (O75030 whole entry, looked up): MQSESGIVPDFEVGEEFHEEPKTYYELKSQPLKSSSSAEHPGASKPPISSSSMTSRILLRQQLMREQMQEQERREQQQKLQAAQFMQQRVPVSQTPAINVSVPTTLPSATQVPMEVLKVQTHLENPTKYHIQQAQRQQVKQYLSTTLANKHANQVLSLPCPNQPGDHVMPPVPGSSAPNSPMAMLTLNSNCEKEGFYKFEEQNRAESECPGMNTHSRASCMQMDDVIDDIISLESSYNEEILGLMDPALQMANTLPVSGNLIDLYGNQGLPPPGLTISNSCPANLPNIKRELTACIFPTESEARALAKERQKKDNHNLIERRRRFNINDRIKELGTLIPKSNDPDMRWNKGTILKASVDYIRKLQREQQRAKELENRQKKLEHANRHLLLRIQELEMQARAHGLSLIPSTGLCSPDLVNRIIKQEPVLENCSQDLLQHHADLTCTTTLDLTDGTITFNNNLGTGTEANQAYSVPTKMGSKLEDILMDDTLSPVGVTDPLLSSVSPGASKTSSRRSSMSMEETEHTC
# * marks the source's active call; other numbers are inactive results.
SMILES,FBW7 act,GPR151 ag,TEAD-YAP block,MITF inh
CCN(CC)c1nc2cc(OC)ccc2cc1C#N,2.3*,-1.4,23.0,-17.3
COc1cccc(CC(=O)NCC2COc3ccccc3O2)c1OC (stereo not given),-0.2,-0.4,0.7,3.6
Cc1cc(C=C2C(=O)NC(=O)NC2=O)c(C)n1-c1ccc(C(=O)O)c(Cl)c1,-0.3,0.1,6.4,54.3*
COc1ccc(-c2csc(N)n2)c(F)c1,0.0,-0.3,-32.9,0.5
CC(=O)Nc1ccc(NC(=O)c2ccnc(-c3cccs3)c2)cc1,-0.1,-0.3,-0.3,28.5
CNC(=O)c1ccccc1Nc1cc(Nc2ccc(C(=O)N3CCOCC3)cn2)ncc1C(F)(F)F,-0.1,-0.7,85.8*,-4.4
CC/C(=N/Nc1nnc2c(n1)[nH]c1ccccc12)c1ccc(OC)cc1,0.0,0.8,-5.2,4.1
Oc1ccc(-c2cncc(/C=C/c3ccccc3)n2)cc1,0.4,0.8,4.2,8.9
CC(=O)c1cccc(-c2nc(Nc3ccccc3)c3[nH]cnc3n2)c1,0.0,4.3,1.2,-3.7
CCOc1ccc(NC(=O)CC2C(=O)N(c3ccc(Cl)cc3)C(=S)N2CCCN2CCCCC2)cc1 (stereo not given),0.0,-0.6,-9.7,8.5
CCc1cccc2c1N=C/C2=C\c1c(O)n(Cc2ccco2)c(=O)[nH]c1=O,-0.6,0.7,14.9,58.1*
COc1ccc(/C=C/c2nc3ccccc3[nH]2)cc1,0.0,-6.2,87.6*,0.7
COc1ccc(Nc2cc(N3CCN(c4ccccc4OC)CC3)c3noc4c3c2C(=O)c2ccccc2-4)cc1,-0.1,0.4,-9.3,-12.3
CCCCCOc1ccc(Br)cc1/C(C)=N/NC1=NCCN1,-0.1,0.3,61.8*,-0.7
CCOC(=O)C1=C(c2ccccc2)N=c2s/c(=C\c3cccc(O)c3)c(=O)n2C1c1cc(C(C)C)c(OC)cc1C (stereo not given),0.9,-0.8,3.8,-3.7
Cc1c(Cl)cccc1NC(=O)C(=O)NC(C)c1ccccc1 (stereo not given),0.0,0.9,2.6,1.1
Cn1nc(CC(=O)Nc2ccc(F)cc2Cl)c2ccccc2c1=O,-0.1,0.6,45.8*,-13.0
NS(=O)(=O)c1ccc2nc(NC(=O)c3cccc(N4C(=O)CCC4=O)c3)sc2c1,0.1,-0.8,12.1,11.4
CCOC(=O)C(CC)Oc1ccc2c(=O)c(Oc3cc(C)ccc3C)coc2c1 (stereo not given),0.0,0.9,4.2,2.0
Cc1ccc([N+](=O)[O-])cc1N1C(=O)C2CC=C(Cl)CC2C1=O (stereo not given),0.0,-0.4,-2.4,-6.5
Cc1ccc(NC(=O)Cn2ncc3c2-c2cc(C)ccc2OC3)nc1,0.4,-1.7,34.7*,10.9
O=c1[nH]c(CCl)nc2cc(Cl)ccc12,0.0,2.6,-1.5,13.5
CCC(C)C(=O)NCc1nnc2n1CCN(C/C=C/c1ccc(OC)cc1)CC2 (stereo not given),0.1,-0.7,7.0,-5.2
CC1=C/C(=N\S(=O)(=O)c2ccccc2)C(C)=CC1=O,0.0,-0.7,4.2,-13.2
CNC(=O)C(NC(=O)c1ccccc1)=C1CCCCC1,-0.1,-1.1,43.0*,-3.4
SMILES,FBW7 act,GPR151 ag,TEAD-YAP block,MITF inh
COc1cc(-c2cnc3ccc(N[C@H](CO)C(C)C)nn23)ccc1O,-0.5,-0.4,93.2*,-12.5
COc1cc(C(=O)N=c2sc3c(OC)ccc(OC)c3n2C)cc(OC)c1OC,0.2,0.8,-1.8,0.8
COc1ccc(/C=C/c2nn3c(Cn4cnc5ccccc54)nnc3s2)cc1,0.2,2.9,38.5*,7.2
O=C(CCC1CCCCC1)N1CCN(c2ccc(Nc3ccncc3)nn2)CC1,-0.4,-1.3,-12.2,-13.6
COc1ccc(OC)c(C2CC(=O)c3c([nH]c(C(=O)OC(C)C)c3C)C2)c1 (stereo not given),0.1,1.1,50.0*,0.0
CC(C)N(CCNc1nc(-c2ccc(N3CCOCC3)nc2)nc2c1ncn2C(C)C)C(C)C,-0.1,3.1,19.1,-13.9
CN(Cc1ccc(F)cc1)c1ccc(OCC(=O)N2CCOCC2)nn1,-0.2,1.7,-3.3,-2.7
CNC(=O)c1ccccc1Nc1cc(Nc2ccc(N3CCOCC3)cc2F)ncc1C(F)(F)F,-0.1,-2.7,67.1*,3.8
O=C1CC(C(=O)Nc2nc3ccc(Cl)cc3s2)c2ccccc21 (stereo not given),-0.2,1.6,-1.8,-0.7
Cc1nc(/C=C/c2ccc(Cl)cc2)sc1C(=O)O,-0.3,-11.5,59.6*,-3.3
CC(=O)Nc1ccc(NC(=O)c2cc([N+](=O)[O-])ccc2Cl)cc1,0.3,-0.5,13.9,17.1
Clc1ccc(-c2cn3c4ccccc4n(CCN4CCCCC4)c3n2)cc1,5.0*,0.4,4.4,-27.7
CCOC(=O)c1ccc(Nc2cc(OC)c([N+](=O)[O-])nc2[N+](=O)[O-])cc1,0.7,-0.6,66.7*,24.5
Cc1cc2c(cc1C)C(c1cccc(Cl)c1)CC(=O)N2 (stereo not given),0.0,0.0,36.7*,-11.1
CN(C)c1ccc(CN2CCN(Cc3ccc4c(c3)OCO4)CC2)cc1,-0.4,-1.2,-5.1,52.8*
CC(N)(Cc1ccc(O)c(O)c1)C(=O)O (stereo not given),0.0,1.1,0.5,56.2*
O=C(COC(=O)c1ccc([N+](=O)[O-])o1)Nc1ccc(C(F)(F)F)cc1,-0.1,1.4,6.8,-2.7
O=C(NCCO)C(=O)NCC(c1ccco1)S(=O)(=O)c1ccc(Cl)cc1 (stereo not given),0.1,0.8,-3.2,3.8
Cc1ccc(-c2cccc3cnc(NC4CCN(C(=O)N5CCCC5)C4)nc23)cn1 (stereo not given),0.1,-1.2,25.3,8.8
FC(F)(F)c1cccc(CNc2nc(Nc3ccncc3)nc3c2ncn3-c2ccsc2)c1,0.0,1.3,-3.7,2.0
CCOC(=O)c1ccc(NC(=O)C(C)Sc2nc(N)cc(=O)[nH]2)cc1 (stereo not given),0.1,-1.3,-4.7,-12.0
NNc1ccc(S(=O)(=O)N2CCOCC2)cc1[N+](=O)[O-],-0.1,0.2,9.2,1.3
CN1C(=O)/C(=C\c2ccc(C(=O)Nc3nccs3)cc2)SC1=S,1.1,-0.5,-1.4,16.4
Cc1sc2nc(CSc3ccc([N+](=O)[O-])cc3C#N)[nH]c(=O)c2c1C,-0.1,-0.1,-7.2,10.8
Cn1c(=O)c2c(ncn2Cc2cccc(I)c2)n(C)c1=O,-0.2,0.4,38.5*,-7.9
SMILES,FBW7 act,GPR151 ag,TEAD-YAP block,MITF inh
COCCN(CCOc1ccc(S(C)(=O)=O)cc1)S(=O)(=O)c1ccc(C)cc1,-0.1,-0.6,0.0,11.6
Cc1noc(C)c1S(=O)(=O)N1CCN(Cc2nc(C(C)(C)C)cs2)CC1,0.0,1.7,0.2,0.1
O=C(Nc1ccc(C23CC4CC(CC(C4)C2)C3)cc1)c1cccc(Cl)c1,0.0,0.0,59.7*,7.7
Cc1onc(-c2ccccc2Cl)c1C(=O)Nc1cccc2ccc(-n3ccnc3)nc12,-0.2,2.5,18.9,-1.8
COc1ccccc1-c1nnc2sc(-c3cc4ccccc4o3)nn12,0.1,-0.1,53.2*,-18.9
O=S1(=O)CCN=C2C(Cl)=CC(C(F)(F)F)=CN21,-0.1,0.1,-4.3,-14.9
O=C(O)c1ccc(N2N=C(c3ccccc3)/C(=C/c3ccco3)C2=O)cc1,-1.1,-0.2,0.6,70.0*
COc1cc2c(cc1OC)C(COc1ccc([N+](=O)[O-])cc1)N(C(=O)C1CCCCC1)CC2 (stereo not given),-0.1,0.7,1.3,5.1

# High-throughput results from PubChem BioAssay.
